Results filed as inconclusive are left out. The source holds several records for some structures; these can differ, active in one and inactive in another. The source made the active and inactive calls. How the source made its calls, unless noted: active means hit-call score of the fitted dose curve at least 0.9, where 1 is the maximum; inconclusive means response in the unintended direction; inactive means score below 0.9.

In PubChem BioAssay (EPA / NIEHS) one finds outcome and AC50 data, which are given here for 16 compounds.

Test [1] addresses Estrogen receptor beta (Homo sapiens) (UniProt Q92731). Description: OT_ER_ERbERb_1440: Odyssey Thera (OT) 24-hour HEK293T Protein-Complementation Assay for Estrogen Receptor-beta/-beta Homodimer (AID 2283380).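 Further: fluorescence gain from ER beta LBD homodimer complementation read by laser scanning cytometry; scored as signal increase over DMSO baseline for both agonists and antagonists.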 The gist of the method: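 HEK293T cells stably expressing human ER-beta LBD (aa 310-547) PCA homodimer pair, dosed 24 h; formaldehyde-fixed, Draq5-stained. Readout: increase in nuclear (agonist) or nuclear plus cytoplasmic (antagonist) fluorescence intensity versus DMSO, gain-of-signal fitting.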

The target of test [2] is Retinoic acid receptor RXR-alpha (Homo sapiens) (UniProt P19793). Nature of the test: OT_NURR1_NURR1RXRa_0480: Odyssey Thera (OT) 8-hour HEK293T Protein Complementation Assay for Nurr1/retinoid X receptor (RXR) (AID 2283385). In short, it runs like this:
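8 h compound exposure, HEK293T; Nurr1/RXRα fragment complementation; fluorescence intensity; positive fitting direction vs DMSO baseline.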

The target is the same in test [3]. Description: OT_NURR1_NURR1RXRa_1440: Odyssey Thera (OT) 24-hour HEK293T Protein Complementation Assay for Nurr1/retinoid X receptor (RXR) (AID 2283386). In short, it runs like this:
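Interaction of Nurr1 with RXRα brings fused reporter fragments together in human HEK293T cells, restoring a functional reporter. Fluorescence intensity is measured 24 h after chemical treatment, and values are analysed in the positive direction against DMSO.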

Test [4] has as its target Peroxisome proliferator-activated receptor gamma (Homo sapiens) (UniProt P37231). Description: OT_PPARg_PPARgSRC1_0480: Odyssey Thera (OT) 8-hour Protein-Complementation Assay for Peroxisome Proliferator-activated Receptor Gamma / SRC-1 Co-activator (AID 2283387).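 Further: nuclear to cytoplasmic split Venus YFP fluorescence ratio reporting PPARg SRC-1 interaction.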 In short, it runs like this:
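Read-out: 488 nm N/C fluorescence ratio from complemented Venus YFP fragments, ≥350 cells per image, gain-of-signal fitted against DMSO baseline. Fusions of PPARg/SRC-1 with IFP1/IFP2 expressed transiently in HEK293T; compounds applied 8 h.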

Test [5] has the same target. Nature of the test: OT_PPARg_PPARgSRC1_1440: Odyssey Thera (OT) 24-hour Protein-Complementation Assay for Peroxisome Proliferator-activated Receptor Gamma/ SRC-1 Co-activator (AID 2283388).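 Further: nuclear to cytoplasmic ratio of reconstituted Venus YFP fluorescence in fixed imaged cells.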 The gist of the method:
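Readout: nuclear-to-cytoplasmic 488 nm fluorescence ratio, ≥350 cells per image, 8 images per well, after 24 h compound exposure of HEK293T expressing PPARg/SRC-1 split-YFP fusions. Activity fitted in positive direction against DMSO.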

Test [6] can be described thus: CEETOX_H295R_11DCORT: CeeTox H295R High-throughput Steroidogenesis Assay for 11-Deoxycortisol (11DCORT) (AID 2283432; active means hit-call score of the fitted dose curve at least 0.9, where 1 is the maximum; inactive means score below 0.9;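 on AC50: 11-deoxycortisol secreted into the medium measured by LC-MS/MS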). The following applies: actives raise or lower the signal. The gist of the method: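 H295R cells; 10 uM forskolin prestim 48 h; compound in 0.1% DMSO 48 h; media extracted with MTBE; 11-deoxycortisol by LC-MS/MS, 7-point standard curve; gain/loss vs DMSO baseline; viability by MTT in same wells.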

A short description of test [7]: CEETOX_H295R_OHPREG: CeeTox H295R High-throughput Steroidogenesis Assay for OH-Pregnenolone (OHPREG) (AID 2283434; active means hit-call score of the fitted dose curve at least 0.9, where 1 is the maximum; inactive means score below 0.9). The following applies: actives raise or lower the signal. In short, it runs like this: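 Human adrenal H295R cells were prestimulated 48 h with 10 uM forskolin, then exposed 48 h to chemical in 0.1% DMSO. Medium 17alpha-hydroxypregnenolone was quantified by HPLC-MS/MS after MTBE extraction; bidirectional fitting versus DMSO baseline.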

Test [8] can be described thus: CEETOX_H295R_OHPROG: CeeTox H295R High-throughput Steroidogenesis Assay for OH-Progesterone (OHPROG) (AID 2283435; active means hit-call score of the fitted dose curve at least 0.9, where 1 is the maximum; inactive means score below 0.9;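 on AC50: 17alpha-hydroxyprogesterone secreted into medium measured by HPLC-MS/MS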). The note with it: actives raise or lower the signal. In short, it runs like this: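 H295R, 10 uM forskolin prestim 48 h; cmpd in 0.1% DMSO 48 h; medium MTBE-extracted, HPLC-MS/MS for OH-progesterone; 7-pt std curve; bidirectional fit vs DMSO; MTT viability, chemicals diluted until viability >/=70%.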

Test [9] in a line: CEETOX_H295R_CORTIC: CeeTox H295R High-throughput Steroidogenesis Assay for Corticosterone (CORTIC) (AID 2283437; active means hit-call score of the fitted dose curve at least 0.9, where 1 is the maximum; inactive means score below 0.9;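 further: corticosterone secreted into medium quantified by mass spectrometry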). The following applies: actives raise or lower the signal. In short, it runs like this: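 H295R cells were prestimulated 48 h with 10 uM forskolin, then exposed 48 h to test chemical in 0.1% DMSO. Medium corticosterone was MTBE-extracted and quantified by HPLC-MS/MS; bidirectional fit versus DMSO baseline.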

The target in test [10] is Bile acid receptor (Homo sapiens) (UniProt Q96RI1). Nature of the test: OT_FXR_FXRSRC1_0480: Odyssey Thera (OT) 8-hour HEK293T Protein-Complementation Assay for Farnesoid X receptor/SRC-1 Co-activator (AID 2283383). In short, it runs like this: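 Human kidney HEK293T cells carried FXR/SRC-1 fragment-complementation constructs. Compounds were added and incubated 8 h. Reporter reassembly upon receptor–co-activator interaction was then quantified by fluorescence, with curves fitted in the positive direction relative to DMSO.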
Bile acid receptor (Homo sapiens), sequence (Q96RI1 whole entry, looked up, the tested form may be a part): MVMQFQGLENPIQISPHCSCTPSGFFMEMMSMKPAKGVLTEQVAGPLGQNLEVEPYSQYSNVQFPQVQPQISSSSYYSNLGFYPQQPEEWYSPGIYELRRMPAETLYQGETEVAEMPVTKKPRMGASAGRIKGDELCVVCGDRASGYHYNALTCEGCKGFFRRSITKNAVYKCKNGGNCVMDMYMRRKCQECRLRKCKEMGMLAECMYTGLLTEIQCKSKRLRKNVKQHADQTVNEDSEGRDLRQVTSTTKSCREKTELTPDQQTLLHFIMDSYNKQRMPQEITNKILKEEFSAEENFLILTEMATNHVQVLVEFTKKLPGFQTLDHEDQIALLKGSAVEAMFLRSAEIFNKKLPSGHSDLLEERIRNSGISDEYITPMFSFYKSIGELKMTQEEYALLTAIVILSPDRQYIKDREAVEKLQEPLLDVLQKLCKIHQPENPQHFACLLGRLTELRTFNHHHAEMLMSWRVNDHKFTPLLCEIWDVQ

For test [11] the target is unchanged. Nature of the test: OT_FXR_FXRSRC1_1440: Odyssey Thera (OT) 24-hour HEK293T Protein-Complementation Assay for Farnesoid X receptor/SRC-1 Co-activator (AID 2283384). In short, it runs like this:
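Compounds are applied to human kidney HEK293T cells expressing bait and prey fused to reporter protein fragments; after 24 h, reconstituted reporter fluorescence is measured. Activity is fitted as signal gain over DMSO.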

For test [12], the target named is Estrogen receptor (Homo sapiens) (UniProt P03372). Nature of the test: OT_ERa_GFPERaERE_0480: Odyssey Thera (OT) 8-hour HeLa Transcription Induction Assay for Estrogen Receptor (AID 2283381; active means hit-call score of the fitted dose curve at least 0.9, where 1 is the maximum; inactive means score below 0.9). The gist of the method:
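Fluorescent reporter signal, imaged by microscopy and scored with image-analysis algorithms, was taken 8 h after chemical dosing of HeLa cells; activity was fitted upward relative to DMSO.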

For test [13] the target is unchanged. Nature of the test: OT_ERa_GFPERaERE_0120: Odyssey Thera (OT) 2-hour HeLa Transcription Induction Assay for Estrogen Receptor (AID 2283382). In short, it runs like this:
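HeLa, 384-well, 2 h chemical exposure; GFP reporter induction (ERE), fluorescence microscopy; high content image analysis; positive fitting direction vs DMSO.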

Estrogen receptor beta (Homo sapiens), sequence (Q92731 whole entry, looked up, the tested form may be a part): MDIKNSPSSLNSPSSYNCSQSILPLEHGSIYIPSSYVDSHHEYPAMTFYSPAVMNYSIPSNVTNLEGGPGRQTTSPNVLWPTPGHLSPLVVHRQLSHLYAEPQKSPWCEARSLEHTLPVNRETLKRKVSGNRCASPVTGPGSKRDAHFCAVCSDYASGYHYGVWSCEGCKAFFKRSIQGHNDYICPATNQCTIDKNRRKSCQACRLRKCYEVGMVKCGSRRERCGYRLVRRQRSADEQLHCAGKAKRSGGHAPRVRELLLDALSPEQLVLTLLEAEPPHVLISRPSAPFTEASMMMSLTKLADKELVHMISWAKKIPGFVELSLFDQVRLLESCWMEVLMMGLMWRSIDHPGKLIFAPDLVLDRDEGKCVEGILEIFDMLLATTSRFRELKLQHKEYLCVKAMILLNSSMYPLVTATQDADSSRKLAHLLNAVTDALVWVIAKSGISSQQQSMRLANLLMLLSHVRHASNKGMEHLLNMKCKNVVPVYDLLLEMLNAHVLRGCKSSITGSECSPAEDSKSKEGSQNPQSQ
Peroxisome proliferator-activated receptor gamma (Homo sapiens), sequence (P37231 whole entry, looked up, the tested form may be a part): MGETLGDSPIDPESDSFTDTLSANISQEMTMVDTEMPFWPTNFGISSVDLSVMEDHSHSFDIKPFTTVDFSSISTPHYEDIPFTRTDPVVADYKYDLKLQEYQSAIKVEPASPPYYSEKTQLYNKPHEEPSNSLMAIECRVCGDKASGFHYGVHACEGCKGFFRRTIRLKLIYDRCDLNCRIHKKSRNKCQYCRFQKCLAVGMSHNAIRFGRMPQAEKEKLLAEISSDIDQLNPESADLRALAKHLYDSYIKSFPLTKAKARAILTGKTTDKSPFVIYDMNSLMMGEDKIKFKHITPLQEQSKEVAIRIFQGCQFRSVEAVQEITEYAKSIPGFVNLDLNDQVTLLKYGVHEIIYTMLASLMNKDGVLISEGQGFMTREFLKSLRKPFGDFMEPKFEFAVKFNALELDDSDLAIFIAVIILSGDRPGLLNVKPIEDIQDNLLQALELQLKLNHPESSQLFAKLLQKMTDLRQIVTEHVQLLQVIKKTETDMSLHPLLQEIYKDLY
Retinoic acid receptor RXR-alpha (Homo sapiens), sequence (P19793 whole entry, looked up, the tested form may be a part): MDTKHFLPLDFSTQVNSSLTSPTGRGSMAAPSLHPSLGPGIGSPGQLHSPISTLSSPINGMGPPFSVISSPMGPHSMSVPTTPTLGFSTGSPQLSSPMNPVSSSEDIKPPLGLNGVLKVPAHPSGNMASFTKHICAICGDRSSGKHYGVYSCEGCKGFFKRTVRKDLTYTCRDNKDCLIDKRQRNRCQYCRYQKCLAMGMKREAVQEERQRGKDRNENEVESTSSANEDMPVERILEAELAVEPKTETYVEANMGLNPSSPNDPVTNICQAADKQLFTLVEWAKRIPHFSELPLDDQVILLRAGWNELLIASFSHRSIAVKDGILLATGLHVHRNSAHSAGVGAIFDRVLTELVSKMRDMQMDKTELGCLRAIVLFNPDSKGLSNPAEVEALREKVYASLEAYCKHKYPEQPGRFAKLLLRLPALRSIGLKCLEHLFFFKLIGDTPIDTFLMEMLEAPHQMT
Estrogen receptor (Homo sapiens), sequence (P03372 whole entry, looked up): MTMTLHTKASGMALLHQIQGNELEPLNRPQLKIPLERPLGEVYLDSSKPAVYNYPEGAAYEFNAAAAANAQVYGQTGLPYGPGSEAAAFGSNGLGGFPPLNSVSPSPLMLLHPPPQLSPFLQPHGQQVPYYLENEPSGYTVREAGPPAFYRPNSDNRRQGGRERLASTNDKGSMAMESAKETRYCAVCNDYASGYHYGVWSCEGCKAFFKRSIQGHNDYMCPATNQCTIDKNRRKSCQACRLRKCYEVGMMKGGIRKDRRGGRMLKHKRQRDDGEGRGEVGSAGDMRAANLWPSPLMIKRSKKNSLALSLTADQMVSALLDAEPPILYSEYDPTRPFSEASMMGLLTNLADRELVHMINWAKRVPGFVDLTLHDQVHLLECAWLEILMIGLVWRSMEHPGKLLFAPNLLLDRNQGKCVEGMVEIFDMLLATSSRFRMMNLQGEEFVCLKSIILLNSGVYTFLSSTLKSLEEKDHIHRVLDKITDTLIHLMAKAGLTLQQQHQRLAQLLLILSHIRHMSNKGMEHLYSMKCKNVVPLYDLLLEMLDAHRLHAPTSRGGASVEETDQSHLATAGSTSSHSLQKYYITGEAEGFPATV

Regarding `CCC(=NOC/C=C/Cl)C1=C(O)CC(C2CCOCC2)CC1=O` (stereo not given), the outcome in test [1], in test [2], in test [3], in [4] and in test [5] was inactive.

`CNC(=O)ON=C(C)SC`: the compound was called inactive in test [1], in [2], in test [3], in test [4], in test [5] and in [6]. In addition, the compound was classed as inactive in test [7], in test [8] and in test [9].

The term AC50 denotes the midpoint of the concentration-response curve, whichever way the signal moves. As to `C#CC(C)(C)NC(=O)c1cc(Cl)cc(Cl)c1`, the outcome in test [2] and in test [9] was inactive. The AC50 in [6] is 19.1 µM (active); in [7], 13.4 µM (active); in [8] it was 23.7 µM (active).

As to `CCOP(=S)(OCC)SCCSCC`, the outcome in test [1], in [2], in test [4] and in test [5] was inactive.

As to `CC1=NNC(=O)N(/N=C/c2cccnc2)C1`, the outcome in [1], in test [3], in test [4] and in test [5] was inactive.

In the case of `CNc1cnn(-c2cccc(C(F)(F)F)c2)c(=O)c1Cl`, the compound was classed as inactive in test [1], in test [10], in test [11], in test [2], in [3] and in test [4]. The compound was called inactive in [5], in test [7], in [8] and in test [9]. Besides, in test [6], the AC50 was 11.5 µM (active).

Take `CCOP(=S)(OCC)OC(Cl)C(Cl)(Cl)Cl` (stereo not given): the call in test [1], in test [2], in test [3], in test [4] and in test [5] was inactive. Also, the AC50 in test [2] is 80.9 µM (active).

On to `CN(C)NC(=O)CCC(=O)O`, for which the AC50 in test [1] is 16.8 µM (active). For the same compound, the result in [2], in test [3], in test [4], in [5], in test [7] and in test [8] was inactive.

Turning to `CCc1cnc(C2=NC(C)(C(C)C)C(=O)N2)c(C(=O)O)c1` (stereo not given), the call in test [3], in [4] and in test [5] was inactive.

Turning to `CCOP(=O)(SC(C)CC)N1CCSC1=O` (stereo not given), the result in test [2], in test [3], in test [4] and in [5] was inactive.

In the case of `CCCCN(CC)c1c([N+](=O)[O-])cc(C(F)(F)F)cc1[N+](=O)[O-]`, the call in test [1], in test [2], in test [3], in [4], in [5] and in [7] was inactive. Also, the outcome in test [8] and in test [9] was inactive.

Consider `CSC1=N[C@@](C)(c2ccccc2)C(=O)N1Nc1ccccc1`, for which the compound was classed as inactive in [1], in [2], in test [3], in [4] and in test [5]. The AC50 in test [10] is 44.8 µM (active); in [11], 50 µM (active).

On to `CC(=NC#N)N(C)Cc1ccc(Cl)nc1`, for which the result in test [1], in test [2], in test [3], in test [4] and in test [5] was inactive.

In the case of `CON=C(C(=O)OC)c1ccccc1CON=C(C)c1cccc(C(F)(F)F)c1`, the AC50 in test [2] is 17.4 µM (active). The compound was called inactive in test [2], in test [3], in test [4] and in test [5].

For `CNC(=O)Oc1cccc2c1OC(C)(C)O2`, the compound was classed as inactive in test [12], in test [13], in test [11], in test [2], in [4] and in [5]. In addition, the compound was called inactive in [6], in test [7] and in test [9]. For the same compound, the AC50 in test [8] is 30.9 µM (active).

Regarding `O=C(O)c1cc(Oc2ccc(C(F)(F)F)cc2Cl)ccc1[N+](=O)[O-]`, the compound was called inactive in [1], in [4], in test [5], in [6], in test [7] and in [8]. The compound was classed as inactive in test [9].
